Bioassay records (PubChem BioAssay)
The entries come from a sample that favours hits as a whole.
RBX1-CUL1 inh: inhibitors of human ROC1-CUL1 ubiquitin ligase activity. P62877+Q13616. in vitro K48 di-Ub FRET, acceptor:donor ratio, 45 min. inhibition, % at 10 µM. 0.6% of 140,000 active; in the data active = inhibition above about 25%
Starred values were filed as active, the others as inactive.

What do the screens show for `COc1ccc(C(C2C(=O)C=C(C)OC2=O)C2C(=O)C=C(C)OC2=O)cc1` (stereo not given)?
RBX1-CUL1 inh: 0

How did Cc1cc(C(=O)N2CCN(c3ccc(F)cc3)CC2)c(C)o1 do in these assays?
RBX1-CUL1 inh: 1

What do the screens show for `COC(=O)Cc1c[nH]c2ccc(OCC(O)CN3CCOCC3)cc12` (stereo not given)?
RBX1-CUL1 inh: 16

Results for C(=C1Sc2ccccc2S1)c1ccco1 ?
RBX1-CUL1 inh: 57*

Results for COCCN1C(=O)C(Cc2ccc(-c3cccc(C(=O)O)c3)o2)=NC1=S ?
RBX1-CUL1 inh: 35*

How did CCOc1cc(/C=C2\C(=O)NN(c3ccccc3)C2=O)cc(Cl)c1OCc1cccc(C)c1 do in these assays?
RBX1-CUL1 inh: 38*

Results for O=S(=O)(c1ccccc1)c1nc(Cl)ns1 ?
RBX1-CUL1 inh: 8

Results for O=C1/C(=C\c2cccs2)C(c2ccccc2)=NN1c1ccc(Cl)c(Cl)c1 ?
RBX1-CUL1 inh: -5

What do the screens show for `NC(=O)c1c(SCC(=O)c2ccccc2)sc(C(=O)c2ccccc2)c1N`?
RBX1-CUL1 inh: 31*

How did CC(Sc1nc(-c2ccccc2)c(-c2ccccc2)[nH]1)C(=O)O (stereo not given) do in these assays?
RBX1-CUL1 inh: -3

How did O=C(Nc1cccc(F)c1)c1ccc(CN2CCCC2)cc1 do in these assays?
RBX1-CUL1 inh: 1

How did Cc1sc2c(c1C)-c1c(sc(C)c1C)C2=O do in these assays?
RBX1-CUL1 inh: -2

Results for Cc1nnc2sc(-c3cccnc3)nn12 ?
RBX1-CUL1 inh: -4

What do the screens show for `CCOC(=O)c1cccc(NC(=O)Cc2cccs2)c1`?
RBX1-CUL1 inh: 4

What do the screens show for `COc1ccc(CC2(CCC(=O)NCCc3ccccc3Cl)CCC(=O)N2)c2ccccc12` (stereo not given)?
RBX1-CUL1 inh: 18

How did C[C@@H]1CCC2C(C(=O)[C@H](C)CCC1=O)C2(C)C (stereo not given in full) do in these assays?
RBX1-CUL1 inh: -6

How did O=c1c(SCc2ccccc2)c(SCc2ccccc2)cnn1-c1ccccc1 do in these assays?
RBX1-CUL1 inh: 4

How did O=C1C(Cl)=C(N2CCN(Cc3ccccc3)CC2)C(=O)c2ccccc21 do in these assays?
RBX1-CUL1 inh: 104*

What do the screens show for `O=c1/c(=C\c2ccco2)sc2n1C(c1cccs1)C1=C(N=2)c2ccccc2CC1` (stereo not given)?
RBX1-CUL1 inh: 28*

What do the screens show for `CC(=O)Nc1ccc(N2N=C(C)CC2=O)cc1`?
RBX1-CUL1 inh: 28*

Results for CNC(=O)C1CCN(Cc2ccccc2Cl)CC1 ?
RBX1-CUL1 inh: -4

How did CC(C)(C)C1CCC(=Cc2cc3ccccc3o2)CC1 (stereo not given) do in these assays?
RBX1-CUL1 inh: -1

How did Cc1ccc(N2C(=O)/C(=C/c3cc(C)n(-c4cccc(C(=O)O)c4)c3C)C(=O)N(C)C2=S)cc1 do in these assays?
RBX1-CUL1 inh: 34*

How did CC(=O)c1cc2sccc2s1 do in these assays?
RBX1-CUL1 inh: 8

What do the screens show for `O=C(O)c1sccc1-c1ccsc1C(=O)O`?
RBX1-CUL1 inh: -1

What do the screens show for `CC(=O)c1ccc(NC(=O)/C=C/c2ccc(C)o2)cc1`?
RBX1-CUL1 inh: 7

How did O=C(OCC(Cl)(Cl)Cl)c1cn2cc(Cl)cc(Cl)c2n1 do in these assays?
RBX1-CUL1 inh: 18

Results for CCc1ccc(N2NC(=O)/C(=C/c3ccc(-c4ccccc4F)o3)C2=O)cc1 ?
RBX1-CUL1 inh: -1

What do the screens show for `CCn1c(O)c(C=C2C(C)=Nc3ccccc32)c(=O)[nH]c1=S`?
RBX1-CUL1 inh: -3

How did O=C(NCCN1Cc2ccccc2OC(c2ccsc2)C1)[C@@H]1C[C@H]1c1ccccc1 (stereo not given in full) do in these assays?
RBX1-CUL1 inh: -1

How did C=CCn1c(SCC(=O)c2ccc(Cl)cc2)nc2c(c1=O)C1(CCCC1)Cc1ccccc1-2 do in these assays?
RBX1-CUL1 inh: 4

What do the screens show for `CC(=O)c1ccc(NC(=O)c2cc3nc(-c4ccccc4)cc(-c4ccccc4)n3n2)cc1`?
RBX1-CUL1 inh: 8

How did COc1cccc(C(=O)N=C2Cc3cc(OC)ccc3OC2=O)c1 do in these assays?
RBX1-CUL1 inh: -3

Results for CCCCC(=O)Nc1ccccc1O ?
RBX1-CUL1 inh: 4

Results for Cc1nc(SCC(=O)Nc2ccc3c(c2)OCCO3)c2c3c(sc2n1)CCCC3 ?
RBX1-CUL1 inh: 42*

How did O=c1/c(=C\c2ccc(F)cc2)sc2n1C(c1ccc(Cl)cc1Cl)C1=C(N=2)c2ccccc2CC1 (stereo not given) do in these assays?
RBX1-CUL1 inh: -5
